In ChEMBL document CHEMBL3988442, “University of Dundee, Small-Polar-MMV Screening Library” (2021):
For part of these data: Measured potencies and affinities stand elsewhere.

Legend:
Parameters in all cases: scale not given: direction of the effect not stated beside the values
[1] = target: Protein translocase subunit SecA (Escherichia coli (strain K12)) (UniProt P10408); experiment: Assay to Identify E. coli SecA ATPase Inhibitors; format: functional; settings: 30 µM
[2] = target: T1, Ubiquitin-activating enzyme e1, putative (Leishmania donovani (strain BPK282A1)) (UniProt E9BSI1); experiment: Leishmania donovani Ubiquitin Activating Enzyme (LdE1); format: functional; settings: 30 µM
T1 sequence (whole entry): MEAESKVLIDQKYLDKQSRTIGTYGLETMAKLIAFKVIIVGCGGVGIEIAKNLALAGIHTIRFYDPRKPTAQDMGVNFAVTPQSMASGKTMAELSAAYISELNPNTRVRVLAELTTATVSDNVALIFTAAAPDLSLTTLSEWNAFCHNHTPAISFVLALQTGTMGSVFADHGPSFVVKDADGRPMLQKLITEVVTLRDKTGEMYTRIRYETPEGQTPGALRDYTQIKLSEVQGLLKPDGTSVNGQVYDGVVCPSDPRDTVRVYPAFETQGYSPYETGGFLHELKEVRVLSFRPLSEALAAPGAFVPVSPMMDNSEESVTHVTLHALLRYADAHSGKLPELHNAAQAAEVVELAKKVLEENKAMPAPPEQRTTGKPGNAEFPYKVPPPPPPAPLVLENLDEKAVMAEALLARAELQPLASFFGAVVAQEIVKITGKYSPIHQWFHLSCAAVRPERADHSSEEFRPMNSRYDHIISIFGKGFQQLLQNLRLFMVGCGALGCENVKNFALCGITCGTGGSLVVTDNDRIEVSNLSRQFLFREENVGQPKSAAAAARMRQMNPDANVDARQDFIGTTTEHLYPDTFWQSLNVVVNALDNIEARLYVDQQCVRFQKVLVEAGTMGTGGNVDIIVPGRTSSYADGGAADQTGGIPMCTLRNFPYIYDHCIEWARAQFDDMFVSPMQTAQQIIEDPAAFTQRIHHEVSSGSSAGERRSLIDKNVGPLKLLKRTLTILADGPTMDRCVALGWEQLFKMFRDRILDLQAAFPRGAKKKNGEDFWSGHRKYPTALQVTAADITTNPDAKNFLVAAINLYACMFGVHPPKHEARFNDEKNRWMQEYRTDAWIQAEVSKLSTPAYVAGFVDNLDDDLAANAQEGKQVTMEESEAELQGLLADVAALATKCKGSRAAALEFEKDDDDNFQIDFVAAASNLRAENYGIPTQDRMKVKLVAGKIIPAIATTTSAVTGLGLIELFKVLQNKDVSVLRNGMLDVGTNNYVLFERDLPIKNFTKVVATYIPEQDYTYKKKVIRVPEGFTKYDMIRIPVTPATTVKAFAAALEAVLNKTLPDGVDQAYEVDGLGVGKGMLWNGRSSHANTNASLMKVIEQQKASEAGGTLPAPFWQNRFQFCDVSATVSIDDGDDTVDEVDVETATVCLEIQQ

[3] = target: T2, Aspartate--tRNA(Asp/Asn) ligase (Mycobacterium tuberculosis (strain ATCC 25618 / H37Rv)) (UniProt P9WFW3); experiment: Assay for Asp RNA synthetase-1 from Mycobacterium tuberculosis; format: functional; settings: 30 µM; note: in the data most compounds retested in dose-response had high values
T2 sequence (whole entry): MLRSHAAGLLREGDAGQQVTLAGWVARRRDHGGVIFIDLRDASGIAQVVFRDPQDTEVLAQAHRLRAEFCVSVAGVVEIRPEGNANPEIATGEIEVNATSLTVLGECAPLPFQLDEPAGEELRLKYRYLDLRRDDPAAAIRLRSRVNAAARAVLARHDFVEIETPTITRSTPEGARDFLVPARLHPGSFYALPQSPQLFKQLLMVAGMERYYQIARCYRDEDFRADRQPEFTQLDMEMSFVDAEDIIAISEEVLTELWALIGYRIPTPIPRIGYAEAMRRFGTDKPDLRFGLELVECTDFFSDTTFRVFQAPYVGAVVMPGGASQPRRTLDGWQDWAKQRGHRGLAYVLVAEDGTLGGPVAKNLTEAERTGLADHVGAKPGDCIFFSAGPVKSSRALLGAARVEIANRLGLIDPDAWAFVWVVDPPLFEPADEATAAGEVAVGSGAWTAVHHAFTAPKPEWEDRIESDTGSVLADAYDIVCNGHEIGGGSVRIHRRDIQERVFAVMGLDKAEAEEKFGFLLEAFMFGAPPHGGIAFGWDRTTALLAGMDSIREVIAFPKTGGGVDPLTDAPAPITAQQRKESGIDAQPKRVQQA

[4] = target: AMP-activated protein kinase, AMPK (Homo sapiens) (UniProt P54646+O43741+P54619+Q9UGJ0+Q9Y478+Q13131+Q9UGI9); experiment: AMP-dependent Kinase enzyme assay. An in vitro enzyme assay that detects ADP turnover that is directly proportional to AMPK activity. This uses naive AMPK that is activated during the assay with MK-8722; format: functional; settings: 30 µM
[5] = target: Sialic acid-binding Ig-like lectin 9 (Homo sapiens) (UniProt Q9Y336); experiment: Hs-Siglec9 ALPHAscreen SOP 20170721; settings: 10 µM
Sequence of Sialic acid-binding Ig-like lectin 9 (Homo sapiens) (Q9Y336 whole entry): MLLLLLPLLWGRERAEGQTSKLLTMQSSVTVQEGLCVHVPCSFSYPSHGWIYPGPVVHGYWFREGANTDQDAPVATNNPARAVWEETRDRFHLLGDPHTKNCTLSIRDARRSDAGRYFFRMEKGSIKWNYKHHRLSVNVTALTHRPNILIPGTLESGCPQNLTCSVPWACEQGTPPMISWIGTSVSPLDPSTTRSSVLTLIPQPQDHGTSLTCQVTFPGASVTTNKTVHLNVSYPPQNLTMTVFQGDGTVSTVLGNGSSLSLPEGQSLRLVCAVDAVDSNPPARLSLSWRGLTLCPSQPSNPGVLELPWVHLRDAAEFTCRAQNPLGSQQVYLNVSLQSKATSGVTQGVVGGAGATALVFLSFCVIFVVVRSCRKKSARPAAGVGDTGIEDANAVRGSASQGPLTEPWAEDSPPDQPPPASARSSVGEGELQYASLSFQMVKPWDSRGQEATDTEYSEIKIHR

Trypanosoma cruzi = experiment: Trypanosoma cruzi phosphomannomutase and mannose-1-phosphate guanylyltransferase assay; format: functional; settings: 10 µM
[6] = target: T3, Arginase-2, mitochondrial (Homo sapiens) (UniProt P78540); experiment: in vitro enzyme assay to detect the production of urea directly proportional to the activity of Arginase II; format: functional; settings: 33.3 µM; note: in the data most compounds retested in dose-response had high values
T3 sequence (whole entry): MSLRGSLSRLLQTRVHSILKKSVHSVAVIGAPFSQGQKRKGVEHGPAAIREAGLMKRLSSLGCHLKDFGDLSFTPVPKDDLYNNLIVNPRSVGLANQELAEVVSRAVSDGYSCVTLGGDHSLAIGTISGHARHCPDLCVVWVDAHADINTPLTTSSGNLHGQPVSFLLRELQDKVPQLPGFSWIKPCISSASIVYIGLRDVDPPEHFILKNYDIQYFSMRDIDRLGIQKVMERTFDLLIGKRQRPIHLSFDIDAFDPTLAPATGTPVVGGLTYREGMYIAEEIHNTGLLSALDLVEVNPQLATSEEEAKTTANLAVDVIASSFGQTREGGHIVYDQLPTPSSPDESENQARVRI

[7] = target: T4, Proteasome subunit beta (Trypanosoma cruzi) (UniProt O96673); experiment: Trypanosoma cruzi proteasome chymotrypsin-like activity (TcProtChymo) assay.; note: in the data most compounds retested in dose-response had high values; format: functional; settings: 9.37 µM
T4 sequence (whole entry): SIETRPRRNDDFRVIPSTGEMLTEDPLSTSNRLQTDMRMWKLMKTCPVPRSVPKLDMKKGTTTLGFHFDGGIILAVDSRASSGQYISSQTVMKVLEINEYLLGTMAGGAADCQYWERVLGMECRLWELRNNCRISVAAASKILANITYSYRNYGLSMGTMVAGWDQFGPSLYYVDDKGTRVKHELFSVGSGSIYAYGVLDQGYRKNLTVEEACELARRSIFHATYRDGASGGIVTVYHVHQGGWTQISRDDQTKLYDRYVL

Homo sapiens = organism: Homo sapiens; experiment: To identify inhibition of the IFN signalling (Jak-Stat) pathway via expression of an eGFP reporter gene under the control of an IFN-stimulated response element (ISRE) containing MxA promoter.; format: functional; settings: 30 µM
[8] = target: Shiga toxin 2 (Escherichia coli O157:H7) (UniProt P09385+P09386); experiment: E. coli 0.157:H7 Shiga Toxin SOP - stx2 screening assay; format: functional; settings: 30 µM
[9] = target: T5, Tyrosyl-tRNA synthetase, putative (Trypanosoma cruzi (strain CL Brener)) (UniProt Q4DSP6); experiment: Trypanosoma cruzi tyrosyl tRNA synthetase (TcYRS) _High Tyrosine SOP; format: functional; settings: 30 µM; note: in the data most compounds retested in dose-response had high values
T5 sequence (whole entry): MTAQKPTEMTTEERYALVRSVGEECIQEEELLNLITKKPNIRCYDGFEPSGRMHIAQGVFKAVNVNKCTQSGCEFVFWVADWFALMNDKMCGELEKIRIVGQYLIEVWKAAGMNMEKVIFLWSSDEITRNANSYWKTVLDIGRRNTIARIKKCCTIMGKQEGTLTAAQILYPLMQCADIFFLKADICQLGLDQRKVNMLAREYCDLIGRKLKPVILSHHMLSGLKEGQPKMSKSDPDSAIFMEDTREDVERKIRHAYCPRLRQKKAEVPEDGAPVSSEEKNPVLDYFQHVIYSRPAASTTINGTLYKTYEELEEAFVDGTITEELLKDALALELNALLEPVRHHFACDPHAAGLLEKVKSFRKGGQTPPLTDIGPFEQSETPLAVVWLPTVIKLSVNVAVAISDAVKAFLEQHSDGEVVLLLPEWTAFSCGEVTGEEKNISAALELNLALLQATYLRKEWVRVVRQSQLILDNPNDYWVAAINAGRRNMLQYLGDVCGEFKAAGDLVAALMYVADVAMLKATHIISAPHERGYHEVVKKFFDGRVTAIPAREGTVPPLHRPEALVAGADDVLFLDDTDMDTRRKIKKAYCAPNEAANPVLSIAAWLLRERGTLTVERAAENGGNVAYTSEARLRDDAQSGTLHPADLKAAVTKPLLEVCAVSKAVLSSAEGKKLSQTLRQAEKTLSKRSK

[10] = target: T5, Tyrosyl-tRNA synthetase, putative (Trypanosoma cruzi (strain CL Brener)); experiment: Trypanosoma cruzi tyrosyl tRNA synthetase (TcYRS) SOP; format: functional; settings: 30 µM
[11] = target: Chromo domain-containing protein 1 (Saccharomyces cerevisiae (strain ATCC 204508 / S288c) (Baker's yeast)) (UniProt P32657); experiment: ScCHD-1 Enzyme Inhibition Assay; format: functional; settings: 30 µM; note: in the data most compounds retested in dose-response had high values
Sequence of Chromo domain-containing protein 1 (Saccharomyces cerevisiae (strain ATCC 204508 / S288c) (Baker's yeast)) (P32657 whole entry, the tested form may be a part): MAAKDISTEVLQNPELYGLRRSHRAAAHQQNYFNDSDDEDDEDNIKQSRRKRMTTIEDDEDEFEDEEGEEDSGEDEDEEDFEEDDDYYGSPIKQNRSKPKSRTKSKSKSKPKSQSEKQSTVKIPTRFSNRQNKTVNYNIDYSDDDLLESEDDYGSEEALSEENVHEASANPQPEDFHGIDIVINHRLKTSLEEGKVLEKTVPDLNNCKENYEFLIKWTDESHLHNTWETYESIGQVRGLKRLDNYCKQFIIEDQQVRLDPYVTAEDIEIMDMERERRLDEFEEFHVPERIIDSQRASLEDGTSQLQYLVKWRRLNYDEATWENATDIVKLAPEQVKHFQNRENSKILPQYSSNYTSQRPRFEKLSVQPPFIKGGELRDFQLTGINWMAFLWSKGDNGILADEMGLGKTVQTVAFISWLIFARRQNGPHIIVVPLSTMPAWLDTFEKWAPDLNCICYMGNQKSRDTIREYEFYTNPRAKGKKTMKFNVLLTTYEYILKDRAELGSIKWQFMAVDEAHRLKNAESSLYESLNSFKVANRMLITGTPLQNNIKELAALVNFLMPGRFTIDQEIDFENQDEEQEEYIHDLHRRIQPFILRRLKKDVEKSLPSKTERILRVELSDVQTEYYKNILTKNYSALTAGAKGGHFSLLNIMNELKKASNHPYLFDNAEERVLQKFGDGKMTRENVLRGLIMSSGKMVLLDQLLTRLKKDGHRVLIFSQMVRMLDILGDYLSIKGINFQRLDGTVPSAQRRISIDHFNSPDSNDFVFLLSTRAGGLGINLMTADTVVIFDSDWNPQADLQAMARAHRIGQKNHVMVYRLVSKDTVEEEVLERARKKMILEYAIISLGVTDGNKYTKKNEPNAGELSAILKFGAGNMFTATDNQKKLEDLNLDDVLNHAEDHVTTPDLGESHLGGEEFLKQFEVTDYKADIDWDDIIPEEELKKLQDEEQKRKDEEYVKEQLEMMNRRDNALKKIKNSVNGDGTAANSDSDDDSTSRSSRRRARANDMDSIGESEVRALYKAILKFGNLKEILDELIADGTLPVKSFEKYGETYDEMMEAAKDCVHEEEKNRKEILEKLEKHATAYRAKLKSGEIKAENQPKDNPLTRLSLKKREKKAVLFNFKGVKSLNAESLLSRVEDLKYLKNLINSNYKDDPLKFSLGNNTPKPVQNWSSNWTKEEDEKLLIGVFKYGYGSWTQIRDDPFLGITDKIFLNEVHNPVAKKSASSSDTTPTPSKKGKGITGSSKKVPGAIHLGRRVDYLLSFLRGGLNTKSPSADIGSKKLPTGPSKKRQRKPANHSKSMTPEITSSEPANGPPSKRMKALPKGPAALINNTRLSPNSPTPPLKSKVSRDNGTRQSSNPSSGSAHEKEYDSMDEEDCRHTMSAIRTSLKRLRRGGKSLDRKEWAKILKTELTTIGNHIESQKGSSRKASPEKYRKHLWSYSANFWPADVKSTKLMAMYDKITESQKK

Sequence of Protein translocase subunit SecA (Escherichia coli (strain K12)) (P10408 whole entry): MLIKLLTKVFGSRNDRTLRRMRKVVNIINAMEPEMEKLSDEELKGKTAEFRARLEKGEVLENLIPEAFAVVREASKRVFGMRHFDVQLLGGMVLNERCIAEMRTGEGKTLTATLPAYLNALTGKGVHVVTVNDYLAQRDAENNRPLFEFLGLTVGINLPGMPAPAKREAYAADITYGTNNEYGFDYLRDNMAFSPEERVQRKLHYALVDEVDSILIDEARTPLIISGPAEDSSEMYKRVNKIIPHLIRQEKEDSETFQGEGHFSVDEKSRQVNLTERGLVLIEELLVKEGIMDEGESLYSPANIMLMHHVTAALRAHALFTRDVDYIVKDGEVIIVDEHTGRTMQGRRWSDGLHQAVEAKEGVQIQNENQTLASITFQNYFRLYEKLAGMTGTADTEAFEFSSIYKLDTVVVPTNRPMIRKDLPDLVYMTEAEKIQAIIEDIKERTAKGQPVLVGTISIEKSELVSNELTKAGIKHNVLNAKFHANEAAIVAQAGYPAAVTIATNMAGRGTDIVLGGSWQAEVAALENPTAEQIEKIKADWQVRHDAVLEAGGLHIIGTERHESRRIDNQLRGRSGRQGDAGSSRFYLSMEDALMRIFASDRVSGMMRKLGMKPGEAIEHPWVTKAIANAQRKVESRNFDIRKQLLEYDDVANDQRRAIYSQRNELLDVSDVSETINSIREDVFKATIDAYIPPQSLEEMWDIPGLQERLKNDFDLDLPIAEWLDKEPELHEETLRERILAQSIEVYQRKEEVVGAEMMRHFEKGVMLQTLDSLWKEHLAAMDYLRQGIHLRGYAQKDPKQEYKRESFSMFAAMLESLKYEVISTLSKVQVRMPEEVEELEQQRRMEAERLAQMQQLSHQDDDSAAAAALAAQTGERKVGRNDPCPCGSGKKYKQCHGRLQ

Row | Structure (SMILES) | Percent Effect [1] | Percent Effect [2] | Percent Effect [3] | Percent Effect [4] | Percent Effect [5] | Percent Effect (Trypanosoma cruzi) | Percent Effect [6] | Percent Effect [7] | Percent Effect (Homo sapiens) | Percent Effect [8] | Percent Effect [9] | Percent Effect [10] | Percent Effect [11]
1 | c1ccc(CN2C[C@@H]3OCCN(c4ncccn4)[C@@H]3C2)nc1 | -3.31% | 5.33% | -0.456% | 12.4% | 1.5% | -4.53% | -1.17% | -2.73% | 6.09% | 1.03% | 6.38% | 8.97% | -1.36%
2 | COCCN1C[C@@H]2[C@@H](OC)CCN(Cc3cccc(C)n3)[C@@H]2C1 | -1.97% | 11% | -0.137% | -7.2% | 9.07% | 6.75% | -2% | 12.1% | -7.05% | -22.1% | 7.29% | 13.6% | -5.26%
3 | CCc1nnc(C(C)N2CCCN(C(=O)Oc3ccccc3)CC2)o1 (configuration not stated) | -1.28% | 15.8% | -3.35% | 0.0863% | -6.34% | -6.72% | -3.55% | 12.6% | 3.97% | -15.6% | 2.13% | 5.2% | -5.08%
4 | O=C(c1cscn1)N1CCN2C[C@H](OCc3cccnc3)C[C@H]2C1 | 4.53% | 16% | 2.54% | 2.68% | -10.9% | -9.05% | 6.76% | 12.1% | 0.411% | -22.2% | 5.32% | 3.85% | 1.28%
5 | O=C(NCc1ccccn1)[C@]12COC[C@H]1CN(C1CCC1)C2 | -2.39% | 18.7% | -4.34% | 0.454% | 0.409% | 3.86% | 85.8% | 10.9% | -5.18% | -15.4% | 3.12% | 10% | -7.8%
6 | c1cncc(N2CCOCC3(CCCN(Cc4cccs4)C3)C2)c1 (configuration not stated) | -5.18% | 13.5% | 2.95% | 5.95% | -1.9% | -0.293% | 2.23% | 10.3% | 4.59% | 14.1% | 8.65% | 15.4% | -1.37%
7 | CS(=O)(=O)N1CCC(C(=O)N2CCC3(CC2)OCCCO3)CC1 | -4.7% | 20.8% | 3.34% | -4.81% | -12.3% | 5.23% | 3.23% | 12.2% | 14.4% | -32.1% | 6.35% | 21.8% | -10.8%
8 | Cc1noc(C)c1CN1C[C@H](OCC2CC2)[C@H]2OCCC[C@H]21 | -4.83% | 8.11% | -3.74% | -3.37% | 5.64% | 0.293% | 4.71% | 8.84% | -6.54% | -3.9% | 7.53% | 11.1% | -10.2%
9 | Cc1ncsc1CN1CC[C@H]2C[C@H](c3ccncn3)O[C@@H]2C1 | 1.18% | 10.4% | 1.35% | 2.98% | -6.01% | -9.57% | 0.645% | 9.4% | 24.2% | 0.203% | 1.06% | 6.41% | -5.8%
